Results published in the supplement of paper PMC11732987, “Enantioselective OTUD7B fragment discovery through chemoproteomics screening and high-throughput optimisation” (Communications Chemistry, 2025).

How the values were obtained:
Assay in all cases: log2 ratio of Biotin-Ahx-Ub-VS probe labelling (fragment/DMSO); higher = less target engagement (more negative = stronger competition), active = hit call of the paper (q ≤ 0.05, log2 ratio ≤ -1)
Settings in all cases: compound concentration: 200 uM; treatment time: 3 h
[1] = biological target: T1, USP42 (UniProt Q9H9J4)
T1 sequence (whole entry): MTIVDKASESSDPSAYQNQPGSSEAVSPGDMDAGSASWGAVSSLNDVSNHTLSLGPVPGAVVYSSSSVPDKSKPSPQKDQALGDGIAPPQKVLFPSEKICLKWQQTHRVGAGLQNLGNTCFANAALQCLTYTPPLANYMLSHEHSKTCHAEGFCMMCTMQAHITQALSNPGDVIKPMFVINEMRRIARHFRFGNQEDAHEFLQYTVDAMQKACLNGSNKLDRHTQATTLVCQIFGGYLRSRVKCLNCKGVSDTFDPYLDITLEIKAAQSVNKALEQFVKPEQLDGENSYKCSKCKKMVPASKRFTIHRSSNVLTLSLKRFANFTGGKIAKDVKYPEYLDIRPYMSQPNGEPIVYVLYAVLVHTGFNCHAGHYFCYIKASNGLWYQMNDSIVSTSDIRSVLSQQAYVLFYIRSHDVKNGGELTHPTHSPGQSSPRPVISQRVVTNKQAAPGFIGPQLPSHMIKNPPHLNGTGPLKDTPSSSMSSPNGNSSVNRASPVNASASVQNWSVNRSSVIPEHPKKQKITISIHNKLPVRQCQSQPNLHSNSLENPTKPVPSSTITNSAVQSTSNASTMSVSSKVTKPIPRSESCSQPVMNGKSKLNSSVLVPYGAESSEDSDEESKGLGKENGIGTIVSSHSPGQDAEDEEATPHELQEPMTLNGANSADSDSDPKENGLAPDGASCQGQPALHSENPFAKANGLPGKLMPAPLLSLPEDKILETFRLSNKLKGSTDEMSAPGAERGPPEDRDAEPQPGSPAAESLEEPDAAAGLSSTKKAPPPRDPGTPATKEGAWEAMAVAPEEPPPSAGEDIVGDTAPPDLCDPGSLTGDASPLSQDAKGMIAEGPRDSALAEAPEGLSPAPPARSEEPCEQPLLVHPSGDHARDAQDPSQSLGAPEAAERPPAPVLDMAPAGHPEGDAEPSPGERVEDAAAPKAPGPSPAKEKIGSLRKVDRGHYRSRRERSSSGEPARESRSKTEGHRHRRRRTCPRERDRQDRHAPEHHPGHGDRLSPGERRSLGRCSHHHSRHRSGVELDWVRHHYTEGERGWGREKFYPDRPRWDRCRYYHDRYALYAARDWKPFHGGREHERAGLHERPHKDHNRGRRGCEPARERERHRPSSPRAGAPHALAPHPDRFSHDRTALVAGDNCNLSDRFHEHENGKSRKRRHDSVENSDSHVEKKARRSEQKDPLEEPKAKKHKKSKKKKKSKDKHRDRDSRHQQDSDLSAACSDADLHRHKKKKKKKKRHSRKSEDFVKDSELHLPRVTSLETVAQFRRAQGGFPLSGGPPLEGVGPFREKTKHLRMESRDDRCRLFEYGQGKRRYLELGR
In short: (§1)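 Labelled DUBs from HEK293T lysate were NeutrAvidin-enriched, digested with LysC and trypsin, and run by diaPASEF LC-MS/MS. Before that, each 495 µg sample in Tris/CHAPS/IGEPAL buffer with protease inhibitors was treated in triplicate with fragment at 200 µM or vehicle for 3 h, then with Biotin-Ahx-Ub-VS at 0.5 µM final for 1 h. Values are average log2 ratios of fragment over vehicle by unpaired t-test, based on global-median-normalised Spectronaut label-free quantities from proteins with ≥2 unique peptides.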

[2] = biological target: USP46 (UniProt P62068)
Chain of USP46 (P62068 whole entry): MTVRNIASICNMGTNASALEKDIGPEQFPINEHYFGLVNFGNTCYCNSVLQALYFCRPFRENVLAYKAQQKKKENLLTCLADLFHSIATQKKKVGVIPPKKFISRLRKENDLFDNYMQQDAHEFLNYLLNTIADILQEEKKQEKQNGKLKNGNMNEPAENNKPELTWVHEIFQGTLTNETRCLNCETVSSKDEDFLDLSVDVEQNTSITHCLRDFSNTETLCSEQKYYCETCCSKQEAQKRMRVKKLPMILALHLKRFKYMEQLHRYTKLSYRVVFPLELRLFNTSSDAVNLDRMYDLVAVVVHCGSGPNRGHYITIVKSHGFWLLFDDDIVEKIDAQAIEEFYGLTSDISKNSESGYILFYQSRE
In short: as §1

[3] = biological target: T2, USP47 (UniProt Q96K76)
T2 sequence (whole entry): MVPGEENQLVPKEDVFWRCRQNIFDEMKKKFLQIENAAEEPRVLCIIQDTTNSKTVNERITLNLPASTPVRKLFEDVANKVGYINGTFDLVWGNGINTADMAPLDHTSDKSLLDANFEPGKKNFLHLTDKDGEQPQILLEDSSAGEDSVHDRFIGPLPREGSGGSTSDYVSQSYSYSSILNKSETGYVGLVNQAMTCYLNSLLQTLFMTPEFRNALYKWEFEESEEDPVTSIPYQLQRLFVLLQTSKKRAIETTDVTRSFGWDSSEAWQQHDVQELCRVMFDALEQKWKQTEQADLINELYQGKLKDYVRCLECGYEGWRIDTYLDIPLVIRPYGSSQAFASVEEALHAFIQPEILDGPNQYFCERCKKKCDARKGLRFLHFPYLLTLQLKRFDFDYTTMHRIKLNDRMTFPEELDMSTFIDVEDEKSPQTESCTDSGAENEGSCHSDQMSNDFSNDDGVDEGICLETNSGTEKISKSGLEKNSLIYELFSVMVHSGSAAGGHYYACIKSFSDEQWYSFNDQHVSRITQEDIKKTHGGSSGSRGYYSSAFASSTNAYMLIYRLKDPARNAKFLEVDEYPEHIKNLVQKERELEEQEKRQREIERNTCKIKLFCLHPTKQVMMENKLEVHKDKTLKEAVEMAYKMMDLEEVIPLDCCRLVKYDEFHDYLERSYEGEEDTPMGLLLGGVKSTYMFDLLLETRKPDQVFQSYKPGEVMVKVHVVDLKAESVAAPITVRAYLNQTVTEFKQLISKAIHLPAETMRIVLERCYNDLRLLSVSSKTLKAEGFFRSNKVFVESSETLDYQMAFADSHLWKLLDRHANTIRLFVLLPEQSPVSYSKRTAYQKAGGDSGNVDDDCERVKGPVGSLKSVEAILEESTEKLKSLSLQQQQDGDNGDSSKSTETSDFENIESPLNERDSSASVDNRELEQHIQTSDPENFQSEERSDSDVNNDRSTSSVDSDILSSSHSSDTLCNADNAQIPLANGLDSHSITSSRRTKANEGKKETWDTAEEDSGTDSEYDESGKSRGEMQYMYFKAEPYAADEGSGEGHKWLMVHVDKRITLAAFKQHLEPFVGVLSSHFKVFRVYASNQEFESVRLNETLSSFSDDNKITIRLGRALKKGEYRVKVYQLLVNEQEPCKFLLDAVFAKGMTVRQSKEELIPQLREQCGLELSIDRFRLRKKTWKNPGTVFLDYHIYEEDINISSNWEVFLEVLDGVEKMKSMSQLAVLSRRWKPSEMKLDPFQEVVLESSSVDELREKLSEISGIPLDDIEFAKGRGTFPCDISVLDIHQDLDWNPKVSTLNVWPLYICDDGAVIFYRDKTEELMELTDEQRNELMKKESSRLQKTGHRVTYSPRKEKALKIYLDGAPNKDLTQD
In short: as §1

[4] = biological target: T3, USP48 (UniProt Q86UV5)
T3 sequence (whole entry): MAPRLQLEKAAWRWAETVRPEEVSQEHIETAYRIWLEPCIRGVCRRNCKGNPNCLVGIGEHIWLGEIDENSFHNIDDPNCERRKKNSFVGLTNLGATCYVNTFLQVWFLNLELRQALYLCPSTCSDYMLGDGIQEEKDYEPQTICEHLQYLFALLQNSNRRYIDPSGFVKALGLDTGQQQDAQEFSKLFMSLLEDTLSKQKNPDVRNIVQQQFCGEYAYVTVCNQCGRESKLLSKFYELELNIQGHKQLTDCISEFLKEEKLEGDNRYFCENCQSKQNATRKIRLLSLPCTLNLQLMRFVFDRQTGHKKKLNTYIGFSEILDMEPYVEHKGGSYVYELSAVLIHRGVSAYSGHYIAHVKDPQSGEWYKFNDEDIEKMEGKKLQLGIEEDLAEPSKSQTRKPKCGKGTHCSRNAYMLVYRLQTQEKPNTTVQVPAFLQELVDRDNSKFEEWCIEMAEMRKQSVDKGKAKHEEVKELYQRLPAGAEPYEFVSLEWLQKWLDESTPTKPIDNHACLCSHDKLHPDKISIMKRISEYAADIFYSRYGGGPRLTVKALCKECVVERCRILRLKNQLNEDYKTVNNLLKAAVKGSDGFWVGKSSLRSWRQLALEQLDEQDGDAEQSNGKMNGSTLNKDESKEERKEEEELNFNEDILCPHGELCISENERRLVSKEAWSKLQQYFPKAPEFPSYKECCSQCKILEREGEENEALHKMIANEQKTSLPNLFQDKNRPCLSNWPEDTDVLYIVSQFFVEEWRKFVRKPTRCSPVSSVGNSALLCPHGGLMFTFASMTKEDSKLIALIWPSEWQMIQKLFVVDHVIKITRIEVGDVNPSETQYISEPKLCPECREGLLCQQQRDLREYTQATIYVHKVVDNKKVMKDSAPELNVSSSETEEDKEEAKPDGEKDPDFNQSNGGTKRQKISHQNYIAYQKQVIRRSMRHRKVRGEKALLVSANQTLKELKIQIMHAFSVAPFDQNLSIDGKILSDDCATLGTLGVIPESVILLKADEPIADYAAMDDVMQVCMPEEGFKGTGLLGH
In short: as §1

[5] = biological target: T4, USP5 (UniProt P45974)
T4 sequence (whole entry): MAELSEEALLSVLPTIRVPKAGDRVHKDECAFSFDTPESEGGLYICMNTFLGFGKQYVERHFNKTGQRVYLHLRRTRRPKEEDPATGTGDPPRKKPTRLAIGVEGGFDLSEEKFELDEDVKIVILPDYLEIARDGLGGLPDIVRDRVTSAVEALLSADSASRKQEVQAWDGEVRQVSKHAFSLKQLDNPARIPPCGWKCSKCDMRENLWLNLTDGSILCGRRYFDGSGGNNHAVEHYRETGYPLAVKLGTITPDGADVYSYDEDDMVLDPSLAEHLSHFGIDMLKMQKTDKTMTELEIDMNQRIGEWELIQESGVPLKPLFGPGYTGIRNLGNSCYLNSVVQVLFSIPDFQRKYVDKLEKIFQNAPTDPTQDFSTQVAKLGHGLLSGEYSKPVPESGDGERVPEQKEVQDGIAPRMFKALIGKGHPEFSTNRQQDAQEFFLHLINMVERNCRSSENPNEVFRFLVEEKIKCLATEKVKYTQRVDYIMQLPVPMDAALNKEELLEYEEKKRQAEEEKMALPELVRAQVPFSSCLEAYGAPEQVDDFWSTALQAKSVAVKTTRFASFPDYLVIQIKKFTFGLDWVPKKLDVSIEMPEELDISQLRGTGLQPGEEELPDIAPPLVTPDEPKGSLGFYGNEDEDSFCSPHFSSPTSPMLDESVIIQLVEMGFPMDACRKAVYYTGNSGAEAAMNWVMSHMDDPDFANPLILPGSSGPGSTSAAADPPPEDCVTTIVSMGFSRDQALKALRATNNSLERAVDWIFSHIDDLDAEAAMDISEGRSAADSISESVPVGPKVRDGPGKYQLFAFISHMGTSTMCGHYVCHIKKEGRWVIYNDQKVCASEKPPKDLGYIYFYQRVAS
In short: as §1

[6] = biological target: USP54 (UniProt Q70EL1)
Chain of USP54 (Q70EL1 whole entry): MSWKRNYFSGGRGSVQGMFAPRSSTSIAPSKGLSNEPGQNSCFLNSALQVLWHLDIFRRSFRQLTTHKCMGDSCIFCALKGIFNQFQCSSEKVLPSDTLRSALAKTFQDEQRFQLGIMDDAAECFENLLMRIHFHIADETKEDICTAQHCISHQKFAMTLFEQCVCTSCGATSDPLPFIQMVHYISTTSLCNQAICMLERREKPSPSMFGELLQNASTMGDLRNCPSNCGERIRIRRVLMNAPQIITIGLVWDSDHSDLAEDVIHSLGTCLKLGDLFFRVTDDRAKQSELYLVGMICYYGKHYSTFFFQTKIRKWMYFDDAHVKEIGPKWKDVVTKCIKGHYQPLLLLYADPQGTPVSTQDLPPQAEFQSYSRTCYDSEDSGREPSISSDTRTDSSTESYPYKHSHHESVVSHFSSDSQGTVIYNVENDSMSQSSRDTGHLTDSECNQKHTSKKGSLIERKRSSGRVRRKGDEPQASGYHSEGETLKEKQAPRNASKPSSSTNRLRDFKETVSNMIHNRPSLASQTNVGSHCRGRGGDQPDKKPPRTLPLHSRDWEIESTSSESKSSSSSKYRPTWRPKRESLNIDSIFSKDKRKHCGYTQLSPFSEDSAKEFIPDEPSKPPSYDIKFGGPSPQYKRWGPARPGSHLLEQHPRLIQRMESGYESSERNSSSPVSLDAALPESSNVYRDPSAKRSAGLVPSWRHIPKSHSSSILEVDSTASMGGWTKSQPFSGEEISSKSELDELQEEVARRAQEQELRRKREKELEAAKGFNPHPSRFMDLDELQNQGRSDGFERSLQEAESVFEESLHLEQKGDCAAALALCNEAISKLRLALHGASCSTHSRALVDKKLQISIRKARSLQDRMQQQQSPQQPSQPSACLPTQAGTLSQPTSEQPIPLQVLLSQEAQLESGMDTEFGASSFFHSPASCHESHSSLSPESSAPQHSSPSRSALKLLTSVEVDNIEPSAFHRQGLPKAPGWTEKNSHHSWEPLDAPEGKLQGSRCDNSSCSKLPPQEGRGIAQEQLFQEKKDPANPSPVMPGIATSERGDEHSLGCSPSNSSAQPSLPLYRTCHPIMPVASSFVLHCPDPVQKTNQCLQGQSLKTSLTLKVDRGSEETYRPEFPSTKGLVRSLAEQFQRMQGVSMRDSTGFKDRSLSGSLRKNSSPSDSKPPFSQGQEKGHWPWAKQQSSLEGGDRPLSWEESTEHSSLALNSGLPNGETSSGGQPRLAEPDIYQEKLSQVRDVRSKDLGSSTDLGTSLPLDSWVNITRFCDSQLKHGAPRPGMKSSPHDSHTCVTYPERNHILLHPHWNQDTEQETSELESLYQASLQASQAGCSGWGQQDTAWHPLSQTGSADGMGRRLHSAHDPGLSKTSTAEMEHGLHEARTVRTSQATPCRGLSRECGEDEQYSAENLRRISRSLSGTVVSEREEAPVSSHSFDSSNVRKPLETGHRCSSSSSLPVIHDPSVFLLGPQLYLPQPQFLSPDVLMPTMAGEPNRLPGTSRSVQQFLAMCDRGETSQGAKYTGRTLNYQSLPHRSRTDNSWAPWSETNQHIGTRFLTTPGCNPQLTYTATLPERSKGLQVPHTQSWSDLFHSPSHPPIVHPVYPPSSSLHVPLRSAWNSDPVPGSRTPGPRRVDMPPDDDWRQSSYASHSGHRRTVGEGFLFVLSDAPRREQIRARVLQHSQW
In short: as §1

[7] = biological target: USP7 (UniProt Q93009)
Chain of USP7 (Q93009 whole entry, looked up): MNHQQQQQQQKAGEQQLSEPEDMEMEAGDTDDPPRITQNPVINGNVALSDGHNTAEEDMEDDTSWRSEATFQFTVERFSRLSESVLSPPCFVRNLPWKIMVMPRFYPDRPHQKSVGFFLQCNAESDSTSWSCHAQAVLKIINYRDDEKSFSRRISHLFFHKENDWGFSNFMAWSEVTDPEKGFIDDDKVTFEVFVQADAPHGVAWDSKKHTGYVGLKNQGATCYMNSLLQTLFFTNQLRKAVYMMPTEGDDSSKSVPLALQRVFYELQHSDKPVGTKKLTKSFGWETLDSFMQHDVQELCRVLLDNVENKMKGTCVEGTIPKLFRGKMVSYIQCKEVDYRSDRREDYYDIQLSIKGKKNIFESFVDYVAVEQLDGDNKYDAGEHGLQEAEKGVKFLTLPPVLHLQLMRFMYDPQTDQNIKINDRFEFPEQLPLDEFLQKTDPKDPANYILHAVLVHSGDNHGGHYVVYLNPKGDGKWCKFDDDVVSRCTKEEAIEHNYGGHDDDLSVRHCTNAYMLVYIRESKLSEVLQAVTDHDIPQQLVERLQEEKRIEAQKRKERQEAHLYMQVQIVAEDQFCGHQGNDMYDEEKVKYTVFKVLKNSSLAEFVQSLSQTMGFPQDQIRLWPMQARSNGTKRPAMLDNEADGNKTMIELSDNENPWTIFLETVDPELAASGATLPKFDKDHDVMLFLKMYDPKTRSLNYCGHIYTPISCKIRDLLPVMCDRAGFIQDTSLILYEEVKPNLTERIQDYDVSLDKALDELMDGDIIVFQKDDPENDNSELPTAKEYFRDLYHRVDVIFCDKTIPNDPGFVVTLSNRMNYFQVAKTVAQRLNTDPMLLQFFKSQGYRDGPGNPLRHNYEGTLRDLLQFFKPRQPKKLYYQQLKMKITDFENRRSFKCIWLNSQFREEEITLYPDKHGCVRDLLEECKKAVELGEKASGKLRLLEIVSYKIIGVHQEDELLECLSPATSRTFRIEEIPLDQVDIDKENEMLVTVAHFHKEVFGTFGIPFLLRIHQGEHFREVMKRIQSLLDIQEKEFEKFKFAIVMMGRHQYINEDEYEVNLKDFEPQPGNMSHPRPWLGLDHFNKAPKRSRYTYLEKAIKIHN
In short: as §1

[8] = biological target: T5, USP8 (UniProt P40818)
T5 sequence (whole entry): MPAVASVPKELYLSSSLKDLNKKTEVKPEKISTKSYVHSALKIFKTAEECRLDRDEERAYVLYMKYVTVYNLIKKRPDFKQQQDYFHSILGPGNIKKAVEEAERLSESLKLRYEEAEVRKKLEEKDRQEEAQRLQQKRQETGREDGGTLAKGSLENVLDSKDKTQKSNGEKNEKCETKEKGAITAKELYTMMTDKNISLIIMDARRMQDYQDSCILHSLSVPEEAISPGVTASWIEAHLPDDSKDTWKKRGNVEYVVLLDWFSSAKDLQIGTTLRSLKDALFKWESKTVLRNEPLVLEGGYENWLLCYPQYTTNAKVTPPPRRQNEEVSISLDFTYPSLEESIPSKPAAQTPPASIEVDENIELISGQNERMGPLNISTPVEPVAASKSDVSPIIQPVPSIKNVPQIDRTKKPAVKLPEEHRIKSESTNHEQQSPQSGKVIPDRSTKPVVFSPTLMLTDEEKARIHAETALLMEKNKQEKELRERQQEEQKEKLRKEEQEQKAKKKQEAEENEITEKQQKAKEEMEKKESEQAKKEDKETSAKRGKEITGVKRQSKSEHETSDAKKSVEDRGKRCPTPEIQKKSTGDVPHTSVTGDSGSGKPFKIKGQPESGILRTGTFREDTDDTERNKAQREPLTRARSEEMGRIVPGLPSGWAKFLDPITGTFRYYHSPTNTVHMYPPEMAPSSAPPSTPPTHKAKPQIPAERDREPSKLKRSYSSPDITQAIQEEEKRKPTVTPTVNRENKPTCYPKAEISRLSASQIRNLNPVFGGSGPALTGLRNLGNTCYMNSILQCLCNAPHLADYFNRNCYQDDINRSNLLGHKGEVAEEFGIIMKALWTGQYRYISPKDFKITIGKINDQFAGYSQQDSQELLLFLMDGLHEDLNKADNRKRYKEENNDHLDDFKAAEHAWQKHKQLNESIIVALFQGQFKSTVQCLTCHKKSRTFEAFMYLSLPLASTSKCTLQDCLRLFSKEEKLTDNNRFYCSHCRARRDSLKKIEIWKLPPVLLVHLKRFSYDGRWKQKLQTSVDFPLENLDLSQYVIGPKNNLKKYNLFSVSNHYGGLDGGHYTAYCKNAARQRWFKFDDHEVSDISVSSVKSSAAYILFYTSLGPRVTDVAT
In short: as §1

[9] = biological target: USP9X (UniProt Q93008)
In short: as §1

[10] = biological target: UniProt O00487
Chain of UniProt O00487 (O00487 whole entry): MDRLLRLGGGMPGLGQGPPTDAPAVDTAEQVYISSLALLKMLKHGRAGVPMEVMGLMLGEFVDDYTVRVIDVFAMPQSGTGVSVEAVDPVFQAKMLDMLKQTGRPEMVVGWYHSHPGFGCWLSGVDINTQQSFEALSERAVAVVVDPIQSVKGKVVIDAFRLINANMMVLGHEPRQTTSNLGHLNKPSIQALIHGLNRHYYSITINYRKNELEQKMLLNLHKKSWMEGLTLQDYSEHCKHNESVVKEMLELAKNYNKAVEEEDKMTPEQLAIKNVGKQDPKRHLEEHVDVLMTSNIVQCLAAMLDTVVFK
In short: as §1

Measured: log2 ratio of Biotin-Ahx-Ub-VS probe labelling

O=C(CCl)Nc1ccccc1C(F)(F)F
inactive: [1] 0.398 | [2] 0.0498 | [3] -0.374 | [4] -0.257 | [5] -0.323 | [6] 0.637 | [7] -0.404 | [8] -0.029 | [9] -0.0415 | [10] -0.162
